Potency, outcome and max activation data for 13 compounds are collected here from PubChem BioAssay (Tox21).

Unmarked numbers belong to inactive results. Records with an inconclusive call do not appear. Active and inactive are the calls of the source. Unless noted, calls come from the whole dose curve; as a rule, active = well fitted curve in the direction sought with a large enough effect in the repeat runs; inconclusive = weak or mixed curves; inactive = no such curve, though single readings can be large; an effect the other way counts as inactive or inconclusive.

Assay [1] has as its target Progesterone receptor (Homo sapiens) (UniProt P06401). In words: qHTS assay to identify small molecule antagonists of the progesterone receptor (PR) signaling pathway (AID 1346795; active = well fitted inhibition curve with a large enough effect in the signal ratio in the repeat runs, not every such curve was filed as active; the % refers to the signal ratio). The method, boiled down:
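Inhibition of R5020-induced (1 nM final) beta-lactamase reporter signal in PR-UAS-bla HEK293T cells was scored by FRET fluorescence after overnight (16 hr) compound treatment.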
In general terms: Quantitative high-throughput screening tests each substance at several concentrations.

Assay [2] in a line: qHTS assay to identify small molecule antagonists of the progesterone receptor (PR) signaling pathway - cell viability counter screen (AID 1346798). Note: nearly all actives have a fitted effect of over 50% in size. Note: potency is the fitted concentration of half-maximal effect. The gist of the method:
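ATP content as viability readout: CellTiter-Glo luminescence, 30 min room temperature, in PR-UAS-bla HEK293T cells after 16 hr compound/R5020 treatment at 37C and 5% CO2.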

Assay [3] in a line: qHTS assay to identify small molecule agonists of the progesterone receptor (PR) signaling pathway - cell viability counter screen (AID 1346799; calls by dose curve; note: nearly all actives have a fitted effect of over 45% in size; note: potency is the fitted concentration of half-maximal effect). The gist of the method: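 Cytotoxicity in PR-bla HEK293T cells: 16 h compound, 37C; CellTiter-Glo added post-FRET read; luminescence after 30 min RT.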
The nature of assay [4]: qHTS assay to identify small molecule antagonists of the TGF-beta/Smad signaling pathway - cell viability counter screen (AID 1346824). Note: nearly all actives have a fitted effect of over 50% in size. The method, boiled down: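 SBE-bla HEK 293T cells were plated overnight at 37 C, then given compounds in DMSO plus TGF-beta1 (added as 0.25 ng/mL solution) for 5 hr. After the bla read, CellTiter-Glo was added to the same wells and luminescence read after 30 min at room temperature.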

Assay [5] in a line: qHTS assay to identify small molecule agonists of the TGF-beta/Smad signaling pathway - cell viability counter screen (AID 1346829). Note: top concentration of the series differs between compounds; nearly all actives have a fitted effect of over 45% in size. The gist of the method:
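HEK 293T SBE-bla line, 5 hr compound exposure at 37 C, multiplexed CellTiter-Glo viability read by luminescence.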

Assay [6] can be described thus: qHTS assay to identify small molecule agonists of the TGF-beta/Smad signaling pathway (AID 1346859; active = well fitted activation curve with a large enough effect in the signal ratio in the repeat runs, not every such curve was filed as active; the % refers to the signal ratio; note: series mostly up to about 77 µM). The gist of the method: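 Stable Smad binding element-beta-lactamase HEK 293T cells; 5 hr compound exposure at 37 C under 5% CO2; 2 hr room-temperature substrate step; fluorescence excited at 405 nm, collected at 460 nm and 530 nm.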
In assay [7] the target is Thyrotropin-releasing hormone receptor (Homo sapiens) (UniProt P34981). Nature of the assay: qHTS assay to identify small molecule antagonists of the thyrotropin-releasing hormone receptor (TRHR) signaling pathway (AID 1346877; active = well fitted inhibition curve with a large enough effect in the repeat runs, not every such curve was filed as active; note: series mostly up to about 51 µM). The method, boiled down:
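Cells (TRHR-HEK293) are plated and kept 18 h at 37 °C/5% CO2. A calcium-sensitive dye is added for 2 h, compound follows for 5 min at room temperature, and TRH is then given at 1 nM final.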

Assay [8] has the same target. Nature of the assay: qHTS assay to identify small molecule agonists of the thyrotropin-releasing hormone receptor (TRHR) signaling pathway (AID 1346891; calls by dose curve; note: potency is the fitted concentration of half-maximal effect;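 for activation: HEK293 cells expressing TRHR with calcium dye readout; series mostly up to about 58 µM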). The method, boiled down:
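In 1536-format, 1500 TRHR-Hek293 cells per well grew 18 h, took up calcium dye for 2 h at 37 °C, received compound, and were read kinetically; 15-point titrations, triplicates.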

Assay [9] is described as follows: Caspase-3/7 induction in HepG2 cells by small molecules, qHTS assay (AID 1346978). Note: nearly all actives have a fitted effect of over 15% in size. The gist of the method: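 Wild-type HepG2 cells (2,000/well) were settled 5 h at 37 C, 5% CO2, then exposed to compounds in DMSO for 17 h. Caspase-3/7 activity was read by luminescence 30 min after adding Caspase-Glo 3/7 reagent at room temperature.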
Assay [10] in a line: Caspase-3/7 induction in CHO-K1 cells by small molecules, qHTS cell viability counter screen (AID 1346979). Note: nearly all actives have a fitted effect of over 35% in size. Note: potency is the fitted concentration of half-maximal effect. The method, boiled down: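 To flag cytotoxic compounds, treated CHO-K1 wild-type cells were given CellTiter-Fluor at 16hr and read fluorescently after 1hr at 37C; the caspase-3/7 luminescence was measured in these same wells.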
Assay [11] can be described thus: Caspase-3/7 induction in CHO-K1 cells by small molecules, qHTS assay (AID 1346980). Note: nearly all actives have a fitted effect of over 15% in size. The method, boiled down:
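Wild-type cells were seeded at 1,500 per well and settled 5 hr at 37 C, 5% CO2, then exposed to DMSO-dissolved compounds for 17 hr. Caspase-Glo 3/7 reagent was added, and luminescence was read after 30min at room temperature.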

A short description of assay [12]: Caspase-3/7 induction in HepG2 cells by small molecules, qHTS cell viability counter screen (AID 1346981). Note: nearly all actives have a fitted effect of over 30% in size. Note: potency is the fitted concentration of half-maximal effect. The method, boiled down: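 Steps: seed 2,000 HepG2 cells per well; incubate 5 hr at 37 C; pin-add compounds in DMSO; incubate 16 hr; add CellTiter-Fluor; after 1 hr at 37 C and 5% CO2, read fluorescence.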
The target of assay [13] is Nuclear receptor subfamily 1 group I member 2 (Homo sapiens) (UniProt O75469). In words: Human pregnane X receptor (PXR) small molecule agonists, qHTS assay (AID 1346982). Note: nearly all actives have a fitted effect of over 35% in size. Note: potency is the fitted concentration of half-maximal effect. The method, boiled down: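 Agonist mode qHTS: PXR-Luc HepG2 cells plated 5 hr before DMSO-dissolved compounds were pinned in, cultured 24 hr at 37 C, 5% CO2; ONE-Glo luminescence readout.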
Sequence of Nuclear receptor subfamily 1 group I member 2 (Homo sapiens) (O75469 whole entry, looked up): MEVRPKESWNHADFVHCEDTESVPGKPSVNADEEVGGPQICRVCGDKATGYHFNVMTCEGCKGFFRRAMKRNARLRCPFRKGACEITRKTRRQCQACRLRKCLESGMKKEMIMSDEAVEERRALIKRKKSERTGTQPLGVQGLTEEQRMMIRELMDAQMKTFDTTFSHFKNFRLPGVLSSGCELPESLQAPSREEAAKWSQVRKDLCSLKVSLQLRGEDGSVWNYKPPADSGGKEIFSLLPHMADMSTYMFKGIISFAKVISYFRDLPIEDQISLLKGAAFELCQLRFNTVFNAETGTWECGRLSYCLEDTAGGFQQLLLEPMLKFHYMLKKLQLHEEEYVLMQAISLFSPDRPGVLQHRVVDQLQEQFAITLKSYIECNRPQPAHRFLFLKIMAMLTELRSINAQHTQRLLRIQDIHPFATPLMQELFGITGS
Assay [14] is described as follows: Human pregnane X receptor (PXR) small molecule agonists, qHTS cell viability counter screen (AID 1346977). Note: nearly all actives have a fitted effect of over 50% in size. Note: potency is the fitted concentration of half-maximal effect. The method, boiled down:
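Readout is CellTiter-Fluor fluorescence from PXR-Luc HepG2 cells. Plated cells rested 5hr, then were treated with compounds for 24hr at 37C and 5% CO2, with reagent present during the last hour.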

Assay [15] deals with Cytochrome P450 2D6 (Homo sapiens) (UniProt P10635). In words: Cytochrome P450 Family 2 Subfamily D Member 6 (CYP2D6) small molecule antagonists: luciferase reporter qHTS assay (AID 1671196). Note: nearly all actives have a fitted effect of over 50% in size. Note: potency is the fitted concentration of half-maximal effect. The gist of the method:
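P450-Glo format: CYP2D6 converts a proluciferin substrate to luciferin in an NADPH-driven reaction lasting 1 h at room temperature. Light output, proportional to CYP2D6 activity, reflects interference by test chemicals.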
In general terms: Reporter assays use an easily measured gene product as a stand-in for the process of interest.

In assay [16] the target is Progesterone receptor (Homo sapiens) (UniProt P06401). Nature of the assay: qHTS assay to identify small molecule agonists of the progesterone receptor (PR) signaling pathway (AID 1346784; calls by dose curve; note: nearly all actives have a fitted effect of over 30% in size). The method, boiled down: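 Using charcoal-stripped serum (2%) to limit endogenous steroids, PR-UAS-bla HEK 293T cells received compounds for 16 hr at 37C after 6 hr plating; beta-lactamase FRET fluorescence was recorded following 2 hr substrate loading at room temperature.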
Sequence of Progesterone receptor (Homo sapiens) (P06401 whole entry, looked up): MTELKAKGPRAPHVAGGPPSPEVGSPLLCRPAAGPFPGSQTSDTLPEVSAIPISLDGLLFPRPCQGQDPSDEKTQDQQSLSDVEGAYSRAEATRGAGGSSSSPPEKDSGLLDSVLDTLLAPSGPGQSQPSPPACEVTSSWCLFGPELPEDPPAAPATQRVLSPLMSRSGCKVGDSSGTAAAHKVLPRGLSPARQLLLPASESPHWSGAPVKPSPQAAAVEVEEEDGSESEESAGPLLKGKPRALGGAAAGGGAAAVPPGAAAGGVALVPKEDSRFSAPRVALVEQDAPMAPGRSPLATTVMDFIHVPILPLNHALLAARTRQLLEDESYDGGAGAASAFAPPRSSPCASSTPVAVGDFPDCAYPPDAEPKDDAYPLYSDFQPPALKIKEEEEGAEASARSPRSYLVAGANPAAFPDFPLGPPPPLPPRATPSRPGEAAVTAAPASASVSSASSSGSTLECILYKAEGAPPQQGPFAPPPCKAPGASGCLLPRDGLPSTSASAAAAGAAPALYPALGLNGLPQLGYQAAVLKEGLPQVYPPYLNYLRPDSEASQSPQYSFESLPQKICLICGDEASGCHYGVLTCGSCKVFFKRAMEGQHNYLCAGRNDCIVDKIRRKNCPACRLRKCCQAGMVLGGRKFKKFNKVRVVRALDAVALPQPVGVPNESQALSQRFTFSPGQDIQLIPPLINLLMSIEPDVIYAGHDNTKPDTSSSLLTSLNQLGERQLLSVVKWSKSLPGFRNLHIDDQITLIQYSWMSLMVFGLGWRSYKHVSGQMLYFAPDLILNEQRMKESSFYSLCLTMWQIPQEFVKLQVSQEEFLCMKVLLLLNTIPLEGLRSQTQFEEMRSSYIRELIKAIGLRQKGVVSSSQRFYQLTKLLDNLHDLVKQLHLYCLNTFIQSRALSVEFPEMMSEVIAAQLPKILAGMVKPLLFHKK

In assay [17] the target is Nuclear receptor subfamily 1 group I member 2 (Rattus norvegicus) (UniProt Q9R1A7). Nature of the assay: Rat pregnane X receptor (rPXR) activation by small molecules, qHTS assay (AID 1346983). Note: nearly all actives have a fitted effect of over 20% in size. The conditions noted are these: rPXR luciferase reporter cells, One-Glo luminescence, 24 h; max activation: stronger effect = higher value. The gist of the method:
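Cell-based rPXR luciferase reporter assay, 2,000 cells per well, rested 5hr at 37 C before compound addition in DMSO, then 24 hr at 37 C. One-Glo reagent was added and luminescence read after 30 min at room temperature.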

Assay [18] has as its target Nuclear receptor subfamily 1 group I member 2 (Homo sapiens) (UniProt O75469). In words: CYP3A4 induction through human pregnane X receptor (PXR) by small molecules, qHTS assay (AID 1346984). Note: nearly all actives have a fitted effect of over 40% in size. The gist of the method: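 Steps: seed DPX-2 cells, 5 hr at 37C; pin-transfer compounds; 24 hr at 37C; add Luciferin-IPA (3uM final), 3 hr at 37C; add One-Glo, 30 min RT; read luminescence.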

The target is the same in assay [19]. In words: Human pregnane X receptor (PXR) activation by small molecules, qHTS assay (AID 1346985). Note: nearly all actives have a fitted effect of over 40% in size. The gist of the method: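 DPX-2 cells (HepG2 co-transfected with a PXR response element and a CYP3A4-promoter luciferase construct) were seeded at 2,000 per well, rested 5 hr at 37C, then exposed to DMSO-dissolved compounds for 24 hr. Activation was read as luciferase luminescence.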
% is set by controls: 0 for no effect and ±100 for the full control effect.

Sequence of Cytochrome P450 2D6 (Homo sapiens) (P10635 whole entry, looked up): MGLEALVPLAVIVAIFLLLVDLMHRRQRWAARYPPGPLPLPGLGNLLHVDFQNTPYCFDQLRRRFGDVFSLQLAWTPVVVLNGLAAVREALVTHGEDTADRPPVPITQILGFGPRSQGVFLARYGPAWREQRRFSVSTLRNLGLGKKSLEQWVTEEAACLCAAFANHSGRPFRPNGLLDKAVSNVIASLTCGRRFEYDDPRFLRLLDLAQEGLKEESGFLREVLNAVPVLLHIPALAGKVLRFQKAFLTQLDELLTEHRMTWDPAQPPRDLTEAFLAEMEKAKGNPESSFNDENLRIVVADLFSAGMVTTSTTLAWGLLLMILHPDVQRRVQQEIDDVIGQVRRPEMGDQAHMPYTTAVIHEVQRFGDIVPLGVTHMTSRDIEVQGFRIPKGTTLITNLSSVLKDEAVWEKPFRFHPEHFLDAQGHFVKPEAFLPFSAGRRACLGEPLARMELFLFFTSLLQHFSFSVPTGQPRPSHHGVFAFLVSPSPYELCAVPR
Sequence of Nuclear receptor subfamily 1 group I member 2 (Rattus norvegicus) (Q9R1A7 whole entry, looked up): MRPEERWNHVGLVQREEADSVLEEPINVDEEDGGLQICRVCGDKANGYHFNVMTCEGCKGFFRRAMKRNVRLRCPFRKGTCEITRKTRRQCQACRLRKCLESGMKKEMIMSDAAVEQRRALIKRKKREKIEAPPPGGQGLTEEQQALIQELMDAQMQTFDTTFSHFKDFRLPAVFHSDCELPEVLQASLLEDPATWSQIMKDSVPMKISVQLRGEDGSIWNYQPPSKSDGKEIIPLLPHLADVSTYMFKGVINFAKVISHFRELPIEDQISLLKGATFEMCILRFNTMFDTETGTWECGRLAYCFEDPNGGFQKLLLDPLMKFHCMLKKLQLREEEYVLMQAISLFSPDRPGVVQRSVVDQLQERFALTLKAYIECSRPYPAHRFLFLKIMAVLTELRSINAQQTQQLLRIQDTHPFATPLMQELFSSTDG
Sequence of Thyrotropin-releasing hormone receptor (Homo sapiens) (P34981 whole entry, looked up): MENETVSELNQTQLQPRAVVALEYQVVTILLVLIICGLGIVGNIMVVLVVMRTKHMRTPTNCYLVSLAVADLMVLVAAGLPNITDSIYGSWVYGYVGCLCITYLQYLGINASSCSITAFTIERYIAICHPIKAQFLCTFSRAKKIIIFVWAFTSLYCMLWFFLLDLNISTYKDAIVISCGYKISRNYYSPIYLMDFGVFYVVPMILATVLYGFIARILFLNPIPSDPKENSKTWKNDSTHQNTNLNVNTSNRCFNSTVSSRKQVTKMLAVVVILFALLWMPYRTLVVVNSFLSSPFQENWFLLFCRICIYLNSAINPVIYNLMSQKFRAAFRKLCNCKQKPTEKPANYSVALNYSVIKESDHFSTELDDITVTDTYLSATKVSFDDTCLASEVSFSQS

Turning to `O=C(O)C1(C(=O)O)CCC1.[NH2-].[NH2-].[Pt+2]`, the Potency result in assay [1], in assay [2], in assay [3], in assay [4], in [6] and in [8] was “inactive” in each case. For the same compound, the Potency entry in assay [9], in [10], in assay [11], in assay [12] and in [13] was “inactive” throughout. The compound was classed as inactive in [5] and in [7].
On to `C=C1[C@H]2CC[C@@H]3[C@H]2C(C)(C)CCC[C@]13C`, for which the Potency result in assay [1], in [4], in assay [6], in assay [8], in assay [14] and in assay [9] was “inactive” in each case. In addition, the Potency result in [12], in assay [13] and in assay [15] was “inactive” each time. Moreover, the call in assay [5] and in [7] was inactive.
With `CCCCC/C=C\C/C=C\CCCCCCCC(=O)NC(C)c1ccccc1` (stereo not given), the Potency result in assay [16], in assay [4], in assay [8], in assay [14], in assay [9] and in [12] was “inactive” in each case. For the same compound, the compound was called inactive in assay [5] and in assay [7]. In addition, the Potency in assay [13] is 21.1 µM (active); in assay [15], 4.36 µM (active).
As to `CCCCC1=NC2(CCCC2)C(=O)N1Cc1ccc(-c2ccccc2-c2nn[nH]n2)cc1`, the Potency result in [1], in assay [2], in assay [3], in [4], in [6] and in assay [14] was “inactive” each time. Further, the Potency result in assay [9], in [11], in assay [13], in assay [18], in assay [19] and in assay [15] was “inactive” in each case. Further, the result in assay [5] was inactive. The Potency in assay [10] was 29.8 µM (active). Moreover, in assay [17], the max activation was -1.35%.
Turning to `CCCCc1ncc(/C=C(\Cc2cccs2)C(=O)O)n1Cc1ccc(C(=O)O)cc1`, the Potency entry in assay [2], in [3], in assay [4], in assay [6], in [8] and in assay [14] was “inactive” in each case. Besides, the Potency result in assay [9], in assay [10], in assay [11], in [12] and in [15] was “inactive” in each case. Also, the compound was classed as inactive in assay [5] and in assay [7]. For the same compound, in [17], the max activation was -2.02%.
As for `CNCCCN1c2ccccc2CCc2ccccc21`, the Potency is 18.8 µM (active) in [2], 21.1 µM (active) in assay [3] and 23.7 µM (active) in assay [14]. For the same compound, the Potency entry in assay [4], in assay [6], in assay [11], in [18] and in [19] was “inactive” throughout. Moreover, the call in assay [5] was inactive. Also, in assay [17], the max activation is -1.95%.
`O=C(O)CC(=O)C(=O)O`: the Potency entry in assay [16], in assay [3], in [4], in assay [6], in assay [14] and in assay [9] was “inactive” throughout. The Potency result in [10], in assay [11], in [12] and in assay [15] was “inactive” throughout. Moreover, the call in assay [5] was inactive. Also, in assay [13], the Potency is 48.7 µM (active).
Regarding `Clc1ccc(Cn2c(CN3CCCC3)nc3ccccc32)cc1`, the Potency is 6.68 µM (active) in assay [2], 7.5 µM (active) in assay [3] and 1.74 µM (active) in [15]. The Potency entry in [4], in assay [6], in assay [8], in [9], in [11] and in assay [12] was “inactive” in each case. Moreover, the compound was called inactive in [7].
Regarding `Nc1ccc([N+](=O)[O-])c(C(F)(F)F)c1`, the Potency result in assay [16], in assay [2], in [4], in assay [6], in [8] and in assay [14] was “inactive” throughout. Also, the Potency entry in assay [9], in assay [11] and in [15] was “inactive” throughout. For the same compound, the call in assay [5] and in [7] was inactive. The Potency in assay [10] was 29.8 µM (active).
As for `C=C(C)C(=O)OCCO`, the Potency result in [2], in assay [3], in [4], in [6], in assay [8] and in [9] was “inactive” each time. Also, the Potency result in assay [12] and in assay [15] was “inactive” throughout. Further, the call in assay [5] and in assay [7] was inactive.
With `CCN(CC)c1ccc2c(-c3ccccc3C(=O)O)c3ccc(=[N+](CC)CC)cc-3oc2c1`, the Potency result in assay [1], in assay [2], in assay [4], in assay [6], in assay [9] and in assay [11] was “inactive” each time. Besides, the compound was called inactive in assay [5] and in assay [7]. Further, the Potency in assay [8] was 34.7 µM (active); in assay [14] it was 4.86 µM (active); in assay [12], 5.45 µM (active); in assay [13], 24.3 µM (active); in [15], 35.6 µM (active).
For `Cc1cccc(C)c1NC(=O)CN(CC(=O)O)CC(=O)O`, the Potency entry in [16], in assay [2], in [4], in assay [6], in assay [8] and in assay [14] was “inactive” each time. Besides, the Potency entry in assay [9], in assay [10], in assay [11], in [12], in assay [13] and in assay [18] was “inactive” throughout. The Potency result in assay [19] and in assay [15] was “inactive” throughout. Further, the compound was classed as inactive in [5] and in assay [7]. Moreover, the max activation in [17] is -0.0723%.
Take `CCCCCCCC/C=C\CCCCCCCC(=O)OCC`: the Potency result in [2], in assay [4], in assay [6], in assay [8], in [14] and in [9] was “inactive” throughout. Also, the Potency entry in assay [10], in assay [11], in [12], in [13] and in [15] was “inactive” each time. Also, the compound was classed as inactive in [5] and in [7].
